# SARS 3CLpro inh = SARS-CoV 3CLpro protease inhibition | recombinant SARS-CoV 3CLpro, quenched FRET peptide cleavage | inhibition, % at 6 µM | hit rate 0.14% among 290,000 | AID 1706; in the data active = inhibition above about 12%
# Vc quorum ag = inducers of Vibrio cholerae quorum light production without autoinducers | hit rate 0.16% among 350,000 | V. cholerae BH1578 lux reporter, luminescence, 6 h | AID 588436 | activation, % at 18.7 µM; in the data active = activation mostly above about 9.7%, no sharp cut-off
# BJeLR viability = BJeLR cell viability loss | BJeLR (HRASV12) viability, CellTiter-Glo ATP luminescence, 48 h | inhibition, % (test concentration not listed) | hit rate 0.17% among 300,000 | AID 1554; in the data active = inhibition above about 50%
# PfHsp40 rescue = compounds rescuing yeast from Plasmodium falciparum HSP40 toxicity. S. cerevisiae expressing PfHsp40, growth rescue, ATP luminescence. growth rescue, % at 12.5 µM. hit rate 0.68% among 340,000. AID 504582; in the data active = growth rescue above about 28%, passing the limit was not always enough;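 note: yeast W303a lacking pdr1 and pdr3 grown in galactose medium; growth measured after three days at 30 °C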
# MazF activator = activators of E. coli MazEF toxin-antitoxin RNase; P0AE70; FAM/BHQ RNA-DNA oligo cleavage fluorescence, 5 h; activation, % at 20 µM; hit rate 0.32% among 350,000; in the data active = activation above about 50%
# Target sequence (P0AE70 whole entry, looked up): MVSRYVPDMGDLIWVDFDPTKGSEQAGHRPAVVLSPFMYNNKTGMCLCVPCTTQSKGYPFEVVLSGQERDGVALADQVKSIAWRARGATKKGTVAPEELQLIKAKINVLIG
# VHR inh abs = inhibitors of human VHR1 phosphatase (DUSP3); inhibition, % at 13.3 µM; recombinant VHR phosphatase, pNPP absorbance; P51452; AID 1654; hit rate 0.52% among 290,000; in the data active = inhibition above about 50%
# Target sequence (P51452 whole entry, looked up): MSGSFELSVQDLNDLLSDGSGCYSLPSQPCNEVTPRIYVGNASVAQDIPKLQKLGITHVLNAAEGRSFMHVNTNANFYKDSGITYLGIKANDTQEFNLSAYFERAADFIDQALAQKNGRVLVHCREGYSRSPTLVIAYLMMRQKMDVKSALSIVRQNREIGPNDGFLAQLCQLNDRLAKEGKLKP
# * hit, by the source's call; i = inactive; nt = no result shown. Most compounds without a hit are left out; they make up all but 1.7% or so of the library.
SMILES,SARS 3CLpro inh,Vc quorum ag,BJeLR viability,PfHsp40 rescue,MazF activator,VHR inh abs
COc1cccc(C2=CC(c3ccccc3)n3nnnc3N2)c1 (configuration not stated),3.0,-0.9,5.2,-0.5,16.9,1.8
CC(C)(C)NC(=O)C(c1ccncc1)N(Cc1ccc(F)cc1)C(=O)c1ccc(-c2ccccc2)[nH]1 (configuration not stated),11.7,-0.4,-7.5,66.4*,-2.3,4.0
N[C@@H](Cc1cnc[nH]1)C(=O)Nc1ccc2ccccc2c1,nt,-0.2,nt,0.3,2.3,nt
CCNC(=S)N/N=C(\C)c1ccc(N2CCOCC2)cc1,-5.0,i,-2.1,5.1,3.4,-1.2
Cc1cccc(Oc2nc(-c3ccccn3)nc3ccccc23)c1,-4.2,-0.2,3.8,195.2*,4.1,39.7
CCN(Cc1ccc(OC)c(COC)c1)CC1CCCN(CCc2cccc(OC)c2)C1 (configuration not stated),-5.1,-0.9,15.2,0.7,0.3,53.6*
O=C(c1cccc(C(F)(F)F)c1)C1CCCN(C(=O)CCCn2cncn2)C1 (configuration not stated),0.0,i,-10.7,-0.7,2.5,0.4
O=C(NCCCn1ccnc1)c1ccc(N2CCCCCC2)c([N+](=O)[O-])c1,0.3,-0.8,71.2*,0.9,6.3,8.3
COC(=O)C=CSC(=S)C1CCCC1=N (configuration not stated),nt,i,nt,nt,4.9,nt
Cc1ccc(Nc2c(-c3ccccc3O)nc3cnccn23)cc1,0.9,-0.2,8.3,57.8*,11.3,15.5
Nc1c(C(=O)Nc2nccs2)sc2nc(-c3cccs3)cc(C(F)(F)F)c12,0.5,i,-3.1,0.2,114.8*,18.6
COc1ccc(N=Nc2ccc(O)c3ncccc23)cc1,1.9,i,26.1,1.8,-6.4,7.2
CN1C(=O)C(=Cc2ccccc2OCCOc2ccc([N+](=O)[O-])cc2)C(=O)N(C)C1=O,2.3,-1.1,1.2,22.7,3.0,5.5
COCCN1CC(C(=O)NCCc2nc(C)c(C)s2)CCC1=O (configuration not stated),-0.6,-0.9,-2.8,-0.2,4.7,-5.0
CCOc1ccccc1N1CCN(C(=O)c2cc(-c3cc(OC)ccc3OC)nc3ccccc23)CC1,2.6,i,-7.6,31.0*,-1.8,-13.9
Cc1cc(=O)oc(C)c1C(=O)NCC(C)NC(=O)c1c(C)cc(=O)oc1C (configuration not stated),-3.1,0.5,-3.7,0.0,-6.6,54.3*
C=CC[C@@H](Cc1ccc(F)cc1)C(=O)OC[C@H]1CCCN1C(=O)[C@H](CC=C)CC(=O)N[C@H](CO)Cc1ccccc1,nt,-0.8,nt,21.4,-0.5,nt
CCCNC(=O)C(Cc1cccc(C#N)c1)NC(=O)c1cccc([N+](=O)[O-])c1 (configuration not stated),nt,-0.3,nt,-1.4,8.7,nt
COc1ccc(CCC(=O)NC(C)C)cc1,5.3,-0.2,-12.6,39.1*,4.3,-5.7
COc1ccc(Nc2c(-c3ccc(C)cc3)nc3cnccn23)cc1,3.1,-0.5,12.2,-1.4,-0.6,12.3
O=S(=O)(NCCO)c1ccc2c(c1)Cc1cc(S(=O)(=O)NCCO)ccc1-2,6.1,-0.2,7.6,-0.8,9.3,34.4
COc1ccc(CCn2c(C)cc(C(=O)CN3C(=O)C(=O)N(C4CCCC4)C3=O)c2C)cc1OC,nt,-14.3,nt,0.1,-9.4,nt
C#CCOc1ccc(C2C3=C(COC3=O)Nc3cc4c(cc32)OCO4)cc1OC (configuration not stated),3.2,-0.9,61.4*,-0.6,6.1,9.1
COc1cc(CNc2ccc3[nH]c(=O)[nH]c3c2)ccc1OCc1c(F)cccc1Cl,-1.3,i,0.0,0.1,11.2,52.6*
COc1cc(NC(=O)COc2cc(O)c3c(c2)OC(C)(C)CC3=O)cc(OC)c1,5.0,0.4,8.3,6.8,-1.6,20.5
NC(=O)c1cc2ccccc2oc1=NCc1ccccc1,2.5,-0.4,-6.9,-0.5,4.4,39.4
Cc1c(OCC(=O)NCc2ccncc2)ccc2c3c(c(=O)oc12)CCCC3,-0.5,-0.3,7.3,-0.8,52.5*,6.5
Oc1ccc(N=Nc2ccc3c(c2)OCCO3)c2cccnc12,4.4,i,17.1,267.7*,4.1,1.2
COc1cccc(NC(=O)CCC2CCN(Cc3nccs3)CC2)c1,4.7,nt,-2.6,-1.5,-6.8,52.2*
Cc1cc(C(=O)Nc2nc(-c3ccccn3)cs2)ccc1[N+](=O)[O-],4.9,-0.3,7.8,73.5*,10.5,20.2

# From PubChem BioAssay
